The structures appear in SMILES notation. Screen size: about 48,000 compounds; about 13,000 (27%) showed an effect of 50% or more. Some of the results follow.

The assay concerns Wolbachia pipientis. In words: Anti-Wolbachia Cell-Based Screen. The settings on record: 5 µM. Set-up: scale not given: in the data most compounds retested in dose-response had high values. The assay is classed as functional.
Regarding `O=C(O)C(F)(F)F.O=C1COC2(CCN(Cc3nccs3)CC2)CN1CC1CC1`, the “Percent Effect” value is listed as -7.755%.
For the compound `Cc1ncsc1CN1CCOC(C)(C(=O)N(C)C)C1` (stereo unspecified), the “Percent Effect” value came out at 112.2%.
As to `CC(=O)N1CCC(NC(=O)c2cc(Cl)ccc2-n2cnnn2)CC1`, the “Percent Effect” value is on record as 22.58%.
The figure for `O=C(C1SCCc2sccc21)N1CC(O)C1` (stereo unspecified) is -8.874%.
For `CN(C)C(=O)C1(CCCc2ccccn2)CCN1Cc1nccn1C` (stereo unspecified), the “Percent Effect” value was 105.4%.
As for `CN(Cc1ccncc1)C1CC2(CCN(C(=O)c3ccnnc3)CC2)C1`, the “Percent Effect” value is reported as 2.338%.
Take `CN(Cc1cc(Br)cn1C)C(=O)c1ccsc1`: the “Percent Effect” value is recorded as -18.58%.
As to `CC(C)Nc1n[nH]c2nc(C3CCN(C(=O)c4ccccn4)C3)ccc12` (stereo unspecified), the “Percent Effect” value came out at 75.7%.
On to `Cc1noc(C)c1CCCNC(=O)C1CCCN(C(=O)C2CC2)C1` (stereo unspecified), for which the “Percent Effect” value was -0.7156%.
As to `O=C(CCc1ccc(OC(F)(F)F)cc1)N1CCCS1(=O)=O`, the “Percent Effect” value was 14.48%.
Regarding `CN(C)CCOc1ccccc1N1CCN(C(=O)c2ccoc2)CC1`, the “Percent Effect” value is recorded as -4.916%.
`COCCN1CCC(CN(CC2CCCO2)C(=O)Cc2cccs2)CC1` (stereo unspecified): the “Percent Effect” value came out at 153.6%.
Under `CS(=O)(=O)N1CCC(c2nnc(Cn3ccnc3)n2C2CC2)CC1` stands -22.9%.
As for `COc1ccc(C(CNC(=O)Nc2cn[nH]c2)N2CCOCC2)cc1` (stereo unspecified), the “Percent Effect” value is listed as -0.482%.
As to `Cc1cnc(C(=O)N2C[C@H]3CN(Cc4cccs4)C[C@H]3C2)cn1`, the “Percent Effect” value is given as 71.69%.
Take `CN(Cc1ccc(C(=O)Nc2sccc2C#N)cc1)Cc1ccno1`: the “Percent Effect” value is given as -5.875%.
For `CNC(=O)[C@H]1C[C@@H]2CN(C(=O)c3ccoc3)C[C@@H]2N1S(C)(=O)=O`, the “Percent Effect” value stood at 83.29%.
On to `CC(NC(=O)c1ccc(CS(C)(=O)=O)o1)c1ccc(F)c(F)c1` (stereo unspecified), for which the “Percent Effect” value is recorded as -18.18%.
Regarding `CN(c1ccncn1)C1CC2(CCN(C(=O)Cc3cccs3)C2)C1` (stereo unspecified), the “Percent Effect” value is listed as 98.18%.
Turning to `O=C(NCC1CCCCO1)c1ccc(-c2ccco2)[nH]c1=O` (stereo unspecified), the “Percent Effect” value turned out to be 3.575%.
Regarding `CCN(Cc1ccccc1)C(=O)CCN1CC(O)C1`, the “Percent Effect” value was 89.96%.
The figure for `O=C(NC1CCN(c2cccc(C(F)(F)F)n2)CC1)C1CC1` is -2.588%; for `N#Cc1ccc(CN2CCC(c3ccnn3CCO)CC2)cc1` it is -5.885%.
Consider `CCC(Nc1ncccn1)c1cccnc1` (stereo unspecified), for which the “Percent Effect” value came out at 8.55%.
Turning to `O=C(Cn1cccnc1=O)NCc1cccnc1OCC(F)(F)F`, the “Percent Effect” value was determined as 2.082%.
In the case of `COCCCNC1CCCN(c2ccc(C)nn2)C1` (stereo unspecified), the “Percent Effect” value was 22.77%.
Consider `O=C(CCSc1ccccc1F)N1CCN(c2cnccn2)CC1`, for which the “Percent Effect” value is on record as 4.662%.
For `Cc1nc(O)c2nnn(C[C@H]3CCCN3C(=O)c3cccs3)c2n1`, the “Percent Effect” value worked out at 86.95%.
Regarding `Cc1ccc(CC(=O)N2CCCCC2c2nc(C)cs2)cn1` (stereo unspecified), the “Percent Effect” value was 2.602%.
The figure for `Cc1ccc(CN2CCN(CC(=O)N(C)C)[C@@H]3CS(=O)(=O)C[C@@H]32)cc1C` is 8.037%.
Turning to `CCc1nnc(CN(C)Cc2cccc(C(=O)Nc3nccs3)c2)o1`, the “Percent Effect” value is given as -6.732%.
Turning to `O=C(COCCc1ccccc1)N1CCCC(n2cccn2)C1` (stereo unspecified), the “Percent Effect” value was 5.674%.
As for `CC(=O)NCc1noc2c1CN(Cc1cccs1)CC2`, the “Percent Effect” value turned out to be -5.877%.
In the case of `CC(=O)N[C@H](C)c1c(-c2ccc(Cl)cc2)noc1C(=O)O`, the “Percent Effect” value turned out to be -1.378%.
With `CC(=O)NCCNC(=O)c1cc(Br)c2c(c1)OCCO2`, the “Percent Effect” value is on record as -14.07%.
In the case of `CCc1nc(C)c([C@H]2CN(C)C[C@@H]2C(=O)Nc2ccccc2F)[nH]1`, the “Percent Effect” value is -8.421%.
The figure for `COCCC(=O)N1Cc2[nH]nc(COc3cccnc3)c2C1` is -7.677%; for `CC(C)C1CN(c2ncccc2Cl)CCC(=O)N1Cc1ccc(F)cc1` (stereo unspecified) it is 6.297%; for `Cc1noc(-c2ccc(N[C@H]3CCCCNC3=O)nc2)n1` it is -0.1994%.
As to `NC(=O)Cn1cc(NC(=O)N2CCCC2)cn1`, the “Percent Effect” value is -13.27%.
As for `Cc1nc2[nH]cnc(NCCN3CCOCC3)c-2n1`, the “Percent Effect” value worked out at 110.5%.
With `CC(=O)NCC(=O)N1CCOC2(CCCN(c3ccc(C)nn3)C2)C1` (stereo unspecified), the “Percent Effect” value came out at 107.9%.
Take `CC(C)(C)c1ccc(C2(C(=O)NCCS(C)(=O)=O)CC2)cc1`: the “Percent Effect” value is 2.157%.
`CC(C)c1nnc2n1CCN(C(=O)c1ccc(OCC(N)=O)cc1)C2`: the “Percent Effect” value was -11.93%.
Under `Cc1cc(NC(=O)NCC2CCOC2)no1` (stereo unspecified) stands -3.66%; under `Cn1ccnc1CC1CCCN(C(=O)Cc2ccccc2)C1` (stereo unspecified), 107.6%.
Consider `Cc1ncnc2c1CCN(S(=O)(=O)C1CC1)CC2`, for which the “Percent Effect” value is reported as 105%.
On to `O=C(N1CCCO1)[C@@]12CCO[C@@H]1CCN(C1CCCCC1)C2.O=C(O)C(F)(F)F`, for which the “Percent Effect” value is 6.239%.
With `O=C(NS(=O)(=O)c1ccc2c(c1)CCC2)C1COCCO1` (stereo unspecified), the “Percent Effect” value stood at -6.627%.
Turning to `O=C(c1cc2c(s1)CCC2)N1CCCC1Cn1cccn1` (stereo unspecified), the “Percent Effect” value came out at 111%.
Turning to `O=C1NCCCCC1Sc1nnc(N2CCCC2)n1C1CC1` (stereo unspecified), the “Percent Effect” value was 5.697%.
Consider `Cc1ccnc(OC[C@]23COC[C@H]2CN(C(=O)c2ccnn2C)C3)n1`, for which the “Percent Effect” value is on record as 78.09%.
Consider `Cc1csc(CN(C)C(=O)C2CCC(=O)N(CCN(C)C)C2)n1` (stereo unspecified), for which the “Percent Effect” value was 2.129%.
Regarding `Cc1noc([C@@H]2CCO[C@@H]3CCN(C(=O)Cc4ccsc4)C[C@@H]32)n1`, the “Percent Effect” value came to 6.284%.
In the case of `Cl.N[C@@H](Cc1ccccc1)c1nnc(S(=O)(=O)Cc2ccc(Cl)cc2)o1`, the “Percent Effect” value is recorded as 72.38%.
As to `Cc1cnn(CCNCCCOc2ccccc2)c1`, the “Percent Effect” value turned out to be 2.655%.
In the case of `Cc1noc(C)c1S(=O)(=O)N1CCC(Oc2cnccn2)CC1`, the “Percent Effect” value is listed as 11.35%.
For the compound `COCc1cc(N2CCN(c3ccc(Cl)cn3)CC2)n2nccc2n1`, the “Percent Effect” value is -13.5%.
As for `CCC(CC)C(O)CNC(=O)Nc1cc(C)nn1C` (stereo unspecified), the “Percent Effect” value came out at 91.79%.
On to `CC(C)=CCC1(CO)CCCN(Cc2nccs2)C1` (stereo unspecified), for which the “Percent Effect” value was 1.266%.
`COc1cccc(CN2CCN(Cc3ccc4nonc4c3)CC2=O)c1`: the “Percent Effect” value is -14.94%.
For `CCC(=O)N1CCC1c1cc(NC2CCCC2)nc(C)n1` (stereo unspecified), the “Percent Effect” value stood at 124.3%.
Take `COCC(=O)N1CCC2(CCCN(Cc3cc(OC)ccc3F)C2)C1` (stereo unspecified): the “Percent Effect” value turned out to be 2.404%.
Under `CC(C)(C)C(=O)NCCC(=O)Nc1cc(C#N)cn1C(C)(C)C` stands -12.46%.
Consider `O=C(CSc1nncs1)N1CCN(Cc2ccc(Cl)s2)CC1`, for which the “Percent Effect” value was -21%.
For `CCOC(=O)N1CCN(C(=O)c2sc(-c3ccc(F)cc3)nc2C)CC1`, the “Percent Effect” value turned out to be 5.729%.
As to `CN(C)c1ncnc2c1CCN(C(=O)c1cccnc1)CC2.O=C(O)C(F)(F)F`, the “Percent Effect” value was 9.198%.
Turning to `O=C1CC(NCc2ccc(OC(F)F)cc2)CN1Cc1cccc(F)c1` (stereo unspecified), the “Percent Effect” value came to 2.286%.
For the compound `COCCCC1CCCCN1S(=O)(=O)c1cccc(C#N)c1` (stereo unspecified), the “Percent Effect” value worked out at 99.73%.
Regarding `CC(C)c1ccc(OCCC(=O)N(C)C)cc1`, the “Percent Effect” value is 6.13%.
As for `Cc1ccc(S(=O)(=O)Nc2cnn(C3CCOCC3)c2)cc1C`, the “Percent Effect” value was 113.9%.
For the compound `C[C@@H]1CN(Cc2nc(C(N)=O)no2)CC[C@@]1(O)C1CC1`, the “Percent Effect” value is 3.604%.
Under `COCCN1C[C@H]2CC[C@@H]1CN(Cc1nc3ccccc3n1C)C2` stands 17.95%; under `Cn1cc(CN2CCC(F)(F)C3(CCN(c4cnccn4)C3)C2)cn1.O=C(O)C(F)(F)F.O=C(O)C(F)(F)F` (stereo unspecified), -4.979%; under `O=c1cc(CNCc2ccc3c(c2)OCO3)nc2ccc(Br)cn12`, 115.5%.
With `Cc1cccc(S(=O)(=O)NC2CCN(CC(F)(F)F)C2)c1` (stereo unspecified), the “Percent Effect” value amounted to -3.118%.
On to `CN(CC(=O)NCCc1cc2ccccc2o1)S(C)(=O)=O`, for which the “Percent Effect” value is given as 6.714%.
As to `C1CN(c2nc(C3CC3)no2)CCN(C2CCOCC2)C1`, the “Percent Effect” value is 3.883%.
With `O=S(=O)(Nc1ccc(Oc2ccc3c(c2)OCO3)cc1)N1CCCCC1`, the “Percent Effect” value amounted to 108.9%.
Take `CN(CC1CCOCC1)C(=O)NCCCN1CCCCC1`: the “Percent Effect” value is -10.18%.
Take `CNC(=O)CSc1cnn(CC(=O)Nc2cccc(Cl)c2C)c(=O)c1Cl`: the “Percent Effect” value was determined as -42.51%.
Regarding `CCN(CC)Cc1cn2c(n1)CN(Cc1c(C)noc1C)CC2.O=C(O)C(F)(F)F.O=C(O)C(F)(F)F`, the “Percent Effect” value is 104%.
For the compound `Cc1nnc(CN2CCN(Cc3nccn3C)CC2)n1C`, the “Percent Effect” value is on record as -10.76%.
Consider `CC(C)C(C(=O)N1CCN(c2ccncc2)CC1)n1cncn1` (stereo unspecified), for which the “Percent Effect” value is -6.945%.
Under `CN(CCN1CCCCCC1)c1nccc(N2CCC(O)C2)n1` (stereo unspecified) stands 17.45%; under `CCN(CC(=O)NC(C)C)S(=O)(=O)N1CCCCC1C` (stereo unspecified), -3.982%.
The figure for `CC1CCN(Cc2cnc(S(=O)(=O)CC3CC3)n2CC2CCCO2)CC1` (stereo unspecified) is 3.735%.
For `Cc1ccc(CCNC(=O)N2CCCC(Cc3nccn3C)C2)cn1` (stereo unspecified), the “Percent Effect” value is recorded as -1.285%.
The figure for `CC(C)(C)CCNc1nccc(-c2c[nH][nH]c2=O)n1` is 100.4%.
`Cc1ncsc1CN1C[C@@H]2COC[C@]2(C(=O)NCc2cccnc2)C1.O=C(O)C(F)(F)F.O=C(O)C(F)(F)F`: the “Percent Effect” value is reported as 4.251%.
Regarding `Cc1ccc(CN(C(=O)c2cccc(NC(N)=O)c2)C2CC2)o1`, the “Percent Effect” value is -0.2723%.
Consider `CCc1nccn1C1CCCN(C(=O)c2ccc3c(c2)OCCO3)C1` (stereo unspecified), for which the “Percent Effect” value amounted to 89.9%.
As to `O=C(Cn1ccc2ncccc2c1=O)N1CCCCC1`, the “Percent Effect” value was -19.73%.
Consider `COc1ccc(CNC(Cc2ccsc2)c2ccc(C)cn2)cc1OC.Cl` (stereo unspecified), for which the “Percent Effect” value was determined as 112.1%.
The figure for `CC(C)Sc1ccc(N2CCN(Cc3ccccn3)CC2)nn1` is 14.48%; for `CC(=O)N1CCCC(c2ccc3sc(N)nc3n2)C1` (stereo unspecified) it is 125%; for `CCOC(C)c1noc(CN(C)C(=O)c2ccncc2)n1` (stereo unspecified) it is -13.27%.
With `CCc1nsc(NC2CC(=O)N(C(C)(C)C)C2)n1` (stereo unspecified), the “Percent Effect” value was -4.433%.
With `CN(C)C(C(=O)NCC1(O)CCCCC1)c1c(F)cccc1F` (stereo unspecified), the “Percent Effect” value worked out at -3.857%.
On to `Nc1cc(CCC2CN(Cc3ccc4cc[nH]c4c3)CCO2)ccn1` (stereo unspecified), for which the “Percent Effect” value came out at 120%.
As to `Cc1occc1CNC(=O)C1CCCN1C(=O)C1CC1` (stereo unspecified), the “Percent Effect” value is -6.321%.

The values are drawn from ChEMBL document CHEMBL3988442, “University of Dundee, Small-Polar-MMV Screening Library” (2021).
